# What was measured:
# Experiment in all cases: PBM binding z-score (relative to random genomic background probes); higher = stronger binding; sequences stand for … in GC…GCGATTGACAGCGTAGAATGAAGG
# [1] = tested on: FXR:RXRa (NR concentration 270 nM, RXRa partner concentration 90 nM)
# Outline: (§1)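 Binding z-scores take random background probes as their reference. They come from custom Agilent 4×180K protein-binding microarrays incubated 1 h with ligand-free nuclear receptor dimers, with antibodies against each partner (one per run) detecting binding. Scanned fluorescence was regression-normalized.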
# [2] = tested on: LXRa:RXRa (NR concentration 270 nM, RXRa partner concentration 90 nM)
# Outline: as §1
# [3] = tested on: LXRa homodimer (NR concentration 270 nM)
# Outline: as §1
# [4] = tested on: LXRb:RXRa (NR concentration 270 nM, RXRa partner concentration 90 nM)
# Outline: as §1
# [5] = tested on: LXRb homodimer (NR concentration 270 nM)
# Outline: as §1
# [6] = tested on: PPARa:RXRa (NR concentration 270 nM, RXRa partner concentration 90 nM)
# Outline: as §1
# [7] = tested on: PPARg:RXRa (NR concentration 180 nM, RXRa partner concentration 90 nM)
# Outline: as §1
# [8] = tested on: PPARg:RXRa 270nM:90nM, anti-RXR (NR concentration 270 nM, RXRa partner concentration 90 nM)
# Outline: as §1
# [9] = tested on: PPARg:RXRa 30nM:10nM, anti-RXR (NR concentration 30 nM, RXRa partner concentration 10 nM)
# Outline: as §1
# [10] = tested on: PPARg:RXRa 90nM:30nM, anti-RXR (NR concentration 90 nM, RXRa partner concentration 30 nM)
# Outline: as §1
# [11] = tested on: PPARg:RXRa DBDmut IVT, anti-RXR (DBD mutation: RXRa K156A/R161A, NR concentration 270 nM, RXRa partner concentration 90 nM)
# Outline: as §1
# [12] = tested on: PPARg:RXRa IVT, anti-PPARg (NR concentration 270 nM, RXRa partner concentration 90 nM)
# Outline: as §1
# [13] = tested on: PPARg DBDmut:RXRa IVT, anti-PPARg (DBD mutation: PPARg1 K132A/R137A, NR concentration 270 nM, RXRa partner concentration 90 nM)
# Outline: as §1
# [14] = tested on: PPARg DBDmut IVT, anti-PPARg (DBD mutation: PPARg1 K132A/R137A, NR concentration 270 nM)
# Outline: as §1
# [15] = tested on: PPARg homodimer (NR concentration 180 nM)
# Outline: as §1
# [16] = tested on: PXR:RXRa (NR concentration 270 nM, RXRa partner concentration 90 nM)
# Outline: as §1
# [17] = tested on: PXR homodimer (NR concentration 270 nM)
# Outline: as §1
# [18] = tested on: RARa:RXR (NR concentration 270 nM, RXRa partner concentration 90 nM)
# Outline: as §1
# [19] = tested on: RARa homodimer (NR concentration 270 nM)
# Outline: as §1
# [20] = tested on: RARb:RXRa (NR concentration 270 nM, RXRa partner concentration 90 nM)
# Outline: as §1
Sequence,PBM binding z-score [1],PBM binding z-score [2],PBM binding z-score [3],PBM binding z-score [4],PBM binding z-score [5],PBM binding z-score [6],PBM binding z-score [7],PBM binding z-score [8],PBM binding z-score [9],PBM binding z-score [10],PBM binding z-score [11],PBM binding z-score [12],PBM binding z-score [13],PBM binding z-score [14],PBM binding z-score [15],PBM binding z-score [16],PBM binding z-score [17],PBM binding z-score [18],PBM binding z-score [19],PBM binding z-score [20]
CGAAGTAGGTCATTGACAGGACAGTGAATAGTAA,4.75,3.56,0.791,2.6,0.392,5.05,7.92,6.67,4.6,6.57,8.42,8.66,3.43,2.58,2.08,2.16,0.395,2.66,0.16,3.58
TCAGTCAGGTGAAGGTAACTCAGGTACGCAGTCG,1.03,1.75,-0.167,0.908,0.224,1.1,0.838,2.17,3.25,2.69,2.31,1.88,0.527,-0.686,0.571,0.5,0.129,0.701,0.00869,1.52
AGTCAAAGTTCAGGACGAGGTAACTTAAAGCACG,4.45,3.83,1.38,2.1,0.364,3.59,4.72,4.85,2.02,3.7,-0.0506,2.05,0.457,0.0759,1.75,3.24,1.4,2.84,1.02,4.25
CAAACGAGGGCATGAGTTGATAGCAAATGCCGAT,0.718,0.454,-0.447,0.313,-0.289,1.86,1.7,1.88,0.402,1.12,2.71,2.88,0.524,-0.353,0.909,0.572,-0.0239,0.752,-0.274,2.24
CGAACTAGGTCATTGACAGGACACTGAATAGTAA,4.3,3,0.64,2.25,0.377,4.54,7.31,6.14,3.7,5.66,8.02,7.96,2,1.46,2.02,1.66,0.493,2.18,0.218,3.69
GGAACGAGGGCATCCGAGTTGATAGCATGGCGAT,1.24,0.897,-0.543,-0.129,-0.874,1.53,1.15,0.688,-0.271,-0.0258,2.9,2.23,-0.317,-0.705,-0.0747,3.67,0.048,0.949,-0.37,1.78
TCTTGTAGATCATCAGGAGGTTAAGAAAGATCGA,0.0818,1.07,-0.0921,0.94,-0.422,1.1,-0.109,1.34,2.4,1.84,1.49,0.887,1.1,-0.169,-0.101,0.787,-0.453,0.957,-0.298,0.52
ACAGACAGATGATGAAGGTAACTCAGGCTATCAT,0.128,-0.0336,0.0406,0.0281,0.222,-0.128,0.719,-0.0905,0.15,-0.00308,-0.169,-0.00444,1.17,0.707,0.677,-0.0799,0.468,0.101,0.591,0.13
AGAACGAGGGCAATGAGTTGACAGCACGGGTGGC,0.329,0.24,-0.349,-0.388,-0.581,1.24,1.38,0.8,0.0302,0.423,3.68,2.54,0.168,0.4,-0.106,1.19,2.68,0.713,-0.225,2.12
TCTAGTTGGTCACGGAGGTCACACAAGACGGGTA,3.16,3.39,2.41,3.46,0.597,3.99,3.49,4.05,3.51,3.75,2.31,4.34,0.505,0.71,2.71,4.55,1.16,4.17,1.37,3.87
AGTCAAAGTTCACTAGATAACGTAAGATTCAGCT,4.55,4.91,2.72,2.91,1.04,3.97,5.54,5.7,2.23,4.53,0.283,2.53,1.22,1.17,2.06,3.77,3.07,2.89,1.09,4.66
TAGCCTAGGTCATGCGGGCCAGGATAGTGTCGGC,3.94,2.96,0.218,1.4,-0.35,3.42,2.26,2.41,0.605,1.56,1.52,3,-0.00181,-0.781,0.191,1.29,-0.269,1.89,-0.855,3.74
ATCTCTAGTTAAAGTTCAGTGAAAGATCGATAGA,1.49,2.07,2.94,1.57,1.33,1.78,1.74,3.2,1.74,2.89,0.143,0.671,0.424,1.48,2.14,2.29,2.21,1.41,2.45,2.61
TATACAGGGTCAAAGGCCCGAGTACGAATGTCGA,6.5,6.07,1.91,4.39,2,5.84,6.14,6.28,2.84,5.12,1.95,4.09,1.37,0.769,1.13,3.57,0.0932,4.41,0.102,4.33
CGAACTAGGTCATCCAGGGCAGTGAATACATTGA,4.8,3.06,0.45,2.11,-0.0808,5.08,7.91,6.54,4.15,5.95,8.06,8.48,5.35,1.78,2.66,2.66,1.95,2.47,0.454,4.29
GCTAGCCGGCCATTTGGGTCACTCAATGACGGGC,0.14,-0.0989,-0.475,-0.0153,-0.65,1.12,0.338,0.0131,-0.633,-0.159,0.149,1.18,-0.74,-1.42,-0.135,0.15,-0.217,0.452,-1.3,1.19
CCAAACAGGTGAAAGGTAACTCAGTCTGGTACGC,0.642,0.809,-0.217,1.09,-0.282,3.85,7.47,7.29,7.5,8.18,3.27,4.15,0.615,0.037,1.17,1.01,0.17,2.3,1.21,1.21
GCAGACAGGTGAAACGCAGGTAACTCATGGTGGC,-0.174,-0.103,-0.708,-0.224,-1.24,0.901,0.886,0.443,-0.0913,0.0978,1.08,0.828,-0.609,-0.755,-0.331,-0.113,-0.622,0.721,-0.93,0.653
CCTCGGAGGACAACAGGAGGTCAGAGCAGCCAGA,1.3,1.9,1.9,1.4,-0.432,2.01,0.586,0.217,-0.349,-0.371,-0.204,0.388,-0.931,-1.16,1.41,2.05,0.438,2.23,0.698,2.87
TAGCCTAGGTCATTGGGCCAATATAGTACGCATC,4.69,3.66,1.13,2.95,0.235,4.38,4.57,4.16,1.53,3.46,3.03,4.13,0.385,0.532,1.58,1.83,-0.353,2.69,-0.0412,3.6
CCTATTAGTTGACCATTAGGGCAACCGAAGCTCG,0.493,0.0846,0.475,0.224,0.396,0.454,0.203,0.612,0.0251,0.278,1.18,1.3,-0.00387,0.76,1.65,0.111,0.563,0.412,1.35,1.04
GGAACGAGGGCAAAGTTGATAGAATCTGTCGACG,1.44,1.1,-0.584,1.01,-0.45,4.17,6.84,7.15,6.22,7.35,4.01,4.36,0.353,-0.207,0.397,1.25,0.121,1.74,-0.438,2.32
ATATGTAGGTTACATCCGGGACATTCAGGCTATG,0.396,2.2,0.343,1.11,0.574,3.44,5.41,4.47,1.95,3.37,7.57,7.46,4.54,2.06,1.33,0.599,0.5,0.964,0.969,1.08
CGTCAAAGTTCAACCAAGGTAACGTAAAGCACGC,7.34,6.27,4.15,4.07,1.7,5.02,5.31,5.53,2.39,4.77,0.703,2.22,0.566,0.664,3.1,5.55,4.15,4.39,1.73,5.25
CGTCCAAGTTCAAGGTCAGTGAAAGAGACTCGAA,4.93,4.22,1.93,3.18,0.857,4.02,2.06,2.5,0.198,1.24,0.857,1.87,0.331,-0.271,4.01,4.56,3.81,3.81,2.09,4.49
GGAACGAGGGCACGTTGATAGCAGAGTTTGATGG,0.419,0.105,-0.441,0.08,-0.424,1.67,1.7,1.56,0.331,1.19,4.33,3.73,0.361,-0.223,-0.0757,0.508,-0.125,0.282,-0.225,2.37
CCTTCCGGGTCACTGACAGGTTATAGCATTTGGA,4.43,3.92,0.31,3.22,0.12,5.01,4.96,5.08,1.75,3.7,3.69,5.08,0.702,-0.286,2.37,3.71,0.125,4.23,0.725,3.78
CAAACTAGCTCACGAAAGGTCAAAGTCGAATGAC,4.81,5.42,5.5,5.58,2.21,5.38,2.42,4.26,1.46,3.03,0.734,2.28,0.536,0.187,3.91,5.52,1.75,6.04,2.13,4.4
CCGACTGGGGCAAAGGTTACTATACTCAGTACGA,1.1,1.13,0.145,1.83,-0.765,4.86,10.7,8.89,8.85,9.45,4.92,5.73,-0.179,-0.335,1.41,1.93,-0.04,3.21,-0.0301,1.86

# Reference: the supplement of paper PMC6555819
